# Laboratory results from publication PMC11006913.
# Substitutions are numbered along the chain they refer to.
# Assays:
# Assay in all cases: PBM; 200 nM protein, PBS
# Conditions in all cases: dsDNA, one strand shown
# [1] = target: HOXC9 (Homo sapiens, UniProt P31274 178-260, K195R)
# [2] = target: T1, PAX4 (Homo sapiens, UniProt O43316 9-242, R200K)
# T1 sequence: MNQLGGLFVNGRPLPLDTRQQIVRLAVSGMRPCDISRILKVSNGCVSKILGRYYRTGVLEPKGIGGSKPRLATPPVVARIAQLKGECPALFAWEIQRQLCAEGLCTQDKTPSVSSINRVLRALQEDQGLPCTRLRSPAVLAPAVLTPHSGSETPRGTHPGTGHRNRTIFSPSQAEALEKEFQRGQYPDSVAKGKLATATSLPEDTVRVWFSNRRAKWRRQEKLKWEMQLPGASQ
# [3] = target: T2, PAX4 (Homo sapiens, UniProt O43316 9-242)
# T2 sequence: T1 sequence with K192R
# [4] = target: T3, NKX2-6 (Homo sapiens, UniProt A6NCS4 118-204, R150C)
# T3 sequence: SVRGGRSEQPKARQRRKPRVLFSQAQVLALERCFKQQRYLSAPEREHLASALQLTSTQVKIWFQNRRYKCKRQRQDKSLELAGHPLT
# [5] = target: HOXC9 (Homo sapiens, UniProt P31274 178-260)
# [6] = target: T4, PAX4 (Homo sapiens, UniProt O43316 9-242, R200Q)
# T4 sequence: T1 sequence with K192Q
# [7] = target: HOXC9 (Homo sapiens, UniProt P31274 178-260, R193K)
# [8] = target: T5, PAX4 (Homo sapiens, UniProt O43316 9-242, F177V)
# T5 sequence: T1 sequence with F169V, K192R
# [9] = target: T6, PAX4 (Homo sapiens, UniProt O43316 9-242, F177Y)
# T6 sequence: T1 sequence with F169Y, K192R
# [10] = target: HOXC9 (Homo sapiens, UniProt P31274 178-260, R222W)
# [11] = target: T7, PAX4 (Homo sapiens, UniProt O43316 9-242, R227W)
# T7 sequence: T1 sequence with K192R, R219W
# [12] = target: PRRX1 (Homo sapiens, UniProt P54821 80-166, F113S)
# [13] = target: MSX2 (Homo sapiens, UniProt P35548 130-214, R199I)
# [14] = target: MSX2 (Homo sapiens, UniProt P35548 130-214)
# [15] = target: MSX2 (Homo sapiens, UniProt P35548 130-214, F161Y)
# [16] = target: PRRX1 (Homo sapiens, UniProt P54821 80-166)
# [17] = target: ALX4 (Homo sapiens, UniProt Q9H161 200-286)
# [18] = target: ALX4 (Homo sapiens, UniProt Q9H161 200-286, Q225E)
# [19] = target: HOXC10 (Homo sapiens, UniProt Q9NYD6 254-340)
# [20] = target: HOXC10 (Homo sapiens, UniProt Q9NYD6 254-340, K271E)
# [21] = target: ALX1 (Homo sapiens, UniProt Q15699 118-204, L144V)
# [22] = target: ALX1 (Homo sapiens, UniProt Q15699 118-204, L144R)
# [23] = target: ALX1 (Homo sapiens, UniProt Q15699 118-204)
# [24] = target: HOXA4 (Homo sapiens, UniProt Q00056 201-287, W262R)
# [25] = target: HOXA4 (Homo sapiens, UniProt Q00056 201-287)
# [26] = target: HOXA4 (Homo sapiens, UniProt Q00056 201-287, W262F)
# [27] = target: HOXB6 (Homo sapiens, UniProt P17509 132-218)
# [28] = target: ALX3 (Homo sapiens, UniProt O95076 139-225, L168Q)
# [29] = target: ALX3 (Homo sapiens, UniProt O95076 139-225, L168V)
# [30] = target: VAX1 (Homo sapiens, UniProt Q5SQQ9 86-172)
# [31] = target: VAX1 (Homo sapiens, UniProt Q5SQQ9 86-172, T142I)
# [32] = target: VAX1 (Homo sapiens, UniProt Q5SQQ9 86-172, K157R)
# VAX1 (Homo sapiens, UniProt Q5SQQ9 86-172, K157R), sequence (Q5SQQ9 86-172 K157R): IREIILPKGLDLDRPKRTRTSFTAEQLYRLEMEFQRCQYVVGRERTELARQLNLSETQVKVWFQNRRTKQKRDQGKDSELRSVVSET
# PRRX1 (Homo sapiens, UniProt P54821 80-166), sequence (P54821 80-166): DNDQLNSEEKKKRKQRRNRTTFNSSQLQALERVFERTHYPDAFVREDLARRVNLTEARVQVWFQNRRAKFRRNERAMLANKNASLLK
# HOXC9 (Homo sapiens, UniProt P31274 178-260), sequence (P31274 178-260): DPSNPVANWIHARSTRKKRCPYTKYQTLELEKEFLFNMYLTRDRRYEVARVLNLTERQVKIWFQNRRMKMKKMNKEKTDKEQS
# HOXC9 (Homo sapiens, UniProt P31274 178-260, R193K), sequence (P31274 178-260 R193K): as the sequence (P31274 178-260) above, with R16K counted along it
# HOXC9 (Homo sapiens, UniProt P31274 178-260, R222W), sequence (P31274 178-260 R222W): as the sequence (P31274 178-260) above, with R45W counted along it
# HOXA4 (Homo sapiens, UniProt Q00056 201-287, W262F), sequence (Q00056 201-287 W262F): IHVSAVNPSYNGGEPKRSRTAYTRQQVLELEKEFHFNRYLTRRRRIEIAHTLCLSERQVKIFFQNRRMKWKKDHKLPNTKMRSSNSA
# PRRX1 (Homo sapiens, UniProt P54821 80-166, F113S), sequence (P54821 80-166 F113S): as the sequence (P54821 80-166) above, with F34S counted along it
# ALX4 (Homo sapiens, UniProt Q9H161 200-286, Q225E), sequence (Q9H161 200-286 Q225E): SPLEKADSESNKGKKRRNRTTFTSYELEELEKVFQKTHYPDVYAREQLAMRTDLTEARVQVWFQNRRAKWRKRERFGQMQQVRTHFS
# HOXA4 (Homo sapiens, UniProt Q00056 201-287, W262R), sequence (Q00056 201-287 W262R): as the sequence (Q00056 201-287 W262F) above, with F62R counted along it
# HOXA4 (Homo sapiens, UniProt Q00056 201-287), sequence (Q00056 201-287): as the sequence (Q00056 201-287 W262F) above, with F62W counted along it
# HOXC10 (Homo sapiens, UniProt Q9NYD6 254-340, K271E), sequence (Q9NYD6 254-340 K271E): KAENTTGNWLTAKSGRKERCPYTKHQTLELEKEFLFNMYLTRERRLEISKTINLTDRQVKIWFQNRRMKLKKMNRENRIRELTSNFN
# HOXC9 (Homo sapiens, UniProt P31274 178-260, K195R), sequence (P31274 178-260 K195R): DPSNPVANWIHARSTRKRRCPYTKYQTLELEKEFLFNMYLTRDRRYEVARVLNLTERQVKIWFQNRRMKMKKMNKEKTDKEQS
# ALX4 (Homo sapiens, UniProt Q9H161 200-286), sequence (Q9H161 200-286): as the sequence (Q9H161 200-286 Q225E) above, with E26Q counted along it
# HOXC10 (Homo sapiens, UniProt Q9NYD6 254-340), sequence (Q9NYD6 254-340): as the sequence (Q9NYD6 254-340 K271E) above, with E18K counted along it
# MSX2 (Homo sapiens, UniProt P35548 130-214), sequence (P35548 130-214): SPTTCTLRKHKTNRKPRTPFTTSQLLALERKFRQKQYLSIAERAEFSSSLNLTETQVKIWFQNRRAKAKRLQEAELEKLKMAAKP
# MSX2 (Homo sapiens, UniProt P35548 130-214, F161Y), sequence (P35548 130-214 F161Y): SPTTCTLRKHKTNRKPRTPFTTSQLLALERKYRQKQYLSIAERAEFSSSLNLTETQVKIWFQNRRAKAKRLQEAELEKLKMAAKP
# MSX2 (Homo sapiens, UniProt P35548 130-214, R199I), sequence (P35548 130-214 R199I): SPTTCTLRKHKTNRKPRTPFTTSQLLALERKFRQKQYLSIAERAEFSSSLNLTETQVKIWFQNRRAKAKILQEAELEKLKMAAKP
# HOXB6, sequence (P17509 132-218): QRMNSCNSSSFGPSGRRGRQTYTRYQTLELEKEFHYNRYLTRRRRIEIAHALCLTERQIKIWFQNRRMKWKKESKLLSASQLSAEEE
# ALX3 (Homo sapiens, UniProt O95076 139-225, L168Q), sequence (O95076 139-225 L168Q): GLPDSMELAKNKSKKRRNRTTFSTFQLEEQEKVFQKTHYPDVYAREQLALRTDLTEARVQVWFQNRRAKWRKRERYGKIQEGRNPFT
# ALX1 (Homo sapiens, UniProt Q15699 118-204), sequence (Q15699 118-204): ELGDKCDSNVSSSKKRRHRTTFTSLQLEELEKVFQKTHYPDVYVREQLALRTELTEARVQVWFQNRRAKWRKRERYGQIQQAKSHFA
# ALX1 (Homo sapiens, UniProt Q15699 118-204, L144V), sequence (Q15699 118-204 L144V): as the sequence (Q15699 118-204) above, with L27V counted along it
# VAX1 (Homo sapiens, UniProt Q5SQQ9 86-172, T142I), sequence (Q5SQQ9 86-172 T142I): as the sequence (Q5SQQ9 86-172 K157R) above, with T57I, R72K counted along it
# VAX1 (Homo sapiens, UniProt Q5SQQ9 86-172), sequence (Q5SQQ9 86-172): as the sequence (Q5SQQ9 86-172 K157R) above, with R72K counted along it
# ALX3 (Homo sapiens, UniProt O95076 139-225, L168V), sequence (O95076 139-225 L168V): as the sequence (O95076 139-225 L168Q) above, with Q30V counted along it
# ALX1 (Homo sapiens, UniProt Q15699 118-204, L144R), sequence (Q15699 118-204 L144R): as the sequence (Q15699 118-204) above, with L27R counted along it
sequence,measurement,setting,value
CCGGGAGC,binding signal,[1],"9.52 upbm affinity estimate (log intensity, higher = more binding, comparable within an allelic series)"
same,binding signal,[2],"9.29 upbm affinity estimate (log intensity, higher = more binding, comparable within an allelic series)"
same,binding signal,[3],"9.27 upbm affinity estimate (log intensity, higher = more binding, comparable within an allelic series)"
same,binding signal,[4],"9.24 upbm affinity estimate (log intensity, higher = more binding, comparable within an allelic series)"
same,binding signal,[5],"9.61 upbm affinity estimate (log intensity, higher = more binding, comparable within an allelic series)"
same,binding signal,[6],"9.33 upbm affinity estimate (log intensity, higher = more binding, comparable within an allelic series)"
same,binding signal,[7],"9.49 upbm affinity estimate (log intensity, higher = more binding, comparable within an allelic series)"
same,binding signal,[8],"9.16 upbm affinity estimate (log intensity, higher = more binding, comparable within an allelic series)"
same,binding signal,[9],"9.2 upbm affinity estimate (log intensity, higher = more binding, comparable within an allelic series)"
same,binding signal,[10],"9.58 upbm affinity estimate (log intensity, higher = more binding, comparable within an allelic series)"
same,binding signal,[11],"9.25 upbm affinity estimate (log intensity, higher = more binding, comparable within an allelic series)"
GGCGCGCC,binding signal,[1],"9.93 upbm affinity estimate (log intensity, higher = more binding, comparable within an allelic series)"
same,binding signal,[12],"9.33 upbm affinity estimate (log intensity, higher = more binding, comparable within an allelic series)"
same,binding signal,[5],"10.1 upbm affinity estimate (log intensity, higher = more binding, comparable within an allelic series)"
same,binding signal,[13],"9.71 upbm affinity estimate (log intensity, higher = more binding, comparable within an allelic series)"
same,binding signal,[7],"9.89 upbm affinity estimate (log intensity, higher = more binding, comparable within an allelic series)"
same,binding signal,[14],"10.1 upbm affinity estimate (log intensity, higher = more binding, comparable within an allelic series)"
same,binding signal,[10],"9.82 upbm affinity estimate (log intensity, higher = more binding, comparable within an allelic series)"
same,binding signal,[15],"10 upbm affinity estimate (log intensity, higher = more binding, comparable within an allelic series)"
same,binding signal,[16],"9.73 upbm affinity estimate (log intensity, higher = more binding, comparable within an allelic series)"
GCCCGAGC,binding signal,[1],"9.54 upbm affinity estimate (log intensity, higher = more binding, comparable within an allelic series)"
same,binding signal,[17],"8.18 upbm affinity estimate (log intensity, higher = more binding, comparable within an allelic series)"
same,binding signal,[18],"8.13 upbm affinity estimate (log intensity, higher = more binding, comparable within an allelic series)"
same,binding signal,[5],"9.62 upbm affinity estimate (log intensity, higher = more binding, comparable within an allelic series)"
same,binding signal,[7],"9.44 upbm affinity estimate (log intensity, higher = more binding, comparable within an allelic series)"
same,binding signal,[10],"9.78 upbm affinity estimate (log intensity, higher = more binding, comparable within an allelic series)"
CCCTCCAG,binding signal,[1],"9.59 upbm affinity estimate (log intensity, higher = more binding, comparable within an allelic series)"
same,binding signal,[19],"10.1 upbm affinity estimate (log intensity, higher = more binding, comparable within an allelic series)"
same,binding signal,[5],"9.64 upbm affinity estimate (log intensity, higher = more binding, comparable within an allelic series)"
same,binding signal,[7],"9.54 upbm affinity estimate (log intensity, higher = more binding, comparable within an allelic series)"
same,binding signal,[20],"10.1 upbm affinity estimate (log intensity, higher = more binding, comparable within an allelic series)"
same,binding signal,[10],"9.74 upbm affinity estimate (log intensity, higher = more binding, comparable within an allelic series)"
ATATTGAC,binding signal,[1],"11.1 upbm affinity estimate (log intensity, higher = more binding, comparable within an allelic series)"
same,binding signal,[12],"10.1 upbm affinity estimate (log intensity, higher = more binding, comparable within an allelic series)"
same,binding signal,[5],"11.1 upbm affinity estimate (log intensity, higher = more binding, comparable within an allelic series)"
same,binding signal,[7],"11.1 upbm affinity estimate (log intensity, higher = more binding, comparable within an allelic series)"
same,binding signal,[16],"11.4 upbm affinity estimate (log intensity, higher = more binding, comparable within an allelic series)"
CAGACGGC,binding signal,[1],"9.46 upbm affinity estimate (log intensity, higher = more binding, comparable within an allelic series)"
same,binding signal,[12],"9.13 upbm affinity estimate (log intensity, higher = more binding, comparable within an allelic series)"
same,binding signal,[5],"9.65 upbm affinity estimate (log intensity, higher = more binding, comparable within an allelic series)"
same,binding signal,[21],"6.56 upbm affinity estimate (log intensity, higher = more binding, comparable within an allelic series)"
same,binding signal,[7],"9.48 upbm affinity estimate (log intensity, higher = more binding, comparable within an allelic series)"
same,binding signal,[22],"6.52 upbm affinity estimate (log intensity, higher = more binding, comparable within an allelic series)"
same,binding signal,[10],"9.64 upbm affinity estimate (log intensity, higher = more binding, comparable within an allelic series)"
same,binding signal,[23],"6.59 upbm affinity estimate (log intensity, higher = more binding, comparable within an allelic series)"
same,binding signal,[16],"9.37 upbm affinity estimate (log intensity, higher = more binding, comparable within an allelic series)"
AATAGGTG,binding signal,[24],"10.3 upbm affinity estimate (log intensity, higher = more binding, comparable within an allelic series)"
same,binding signal,[25],"11.3 upbm affinity estimate (log intensity, higher = more binding, comparable within an allelic series)"
same,binding signal,[26],"10.3 upbm affinity estimate (log intensity, higher = more binding, comparable within an allelic series)"
ATATAACG,binding signal,[24],"10.4 upbm affinity estimate (log intensity, higher = more binding, comparable within an allelic series)"
same,binding signal,[25],"11.4 upbm affinity estimate (log intensity, higher = more binding, comparable within an allelic series)"
same,binding signal,[27],"10.7 upbm affinity estimate (log intensity, higher = more binding, comparable within an allelic series)"
CGCTTAAC,binding signal,[24],"10.2 upbm affinity estimate (log intensity, higher = more binding, comparable within an allelic series)"
same,binding signal,[25],"11.2 upbm affinity estimate (log intensity, higher = more binding, comparable within an allelic series)"
same,binding signal,[26],"10.3 upbm affinity estimate (log intensity, higher = more binding, comparable within an allelic series)"
GACCTCGC,binding signal,[1],"9.59 upbm affinity estimate (log intensity, higher = more binding, comparable within an allelic series)"
same,binding signal,[19],"10 upbm affinity estimate (log intensity, higher = more binding, comparable within an allelic series)"
same,binding signal,[5],"9.54 upbm affinity estimate (log intensity, higher = more binding, comparable within an allelic series)"
same,binding signal,[7],"9.57 upbm affinity estimate (log intensity, higher = more binding, comparable within an allelic series)"
same,binding signal,[20],"9.99 upbm affinity estimate (log intensity, higher = more binding, comparable within an allelic series)"
same,binding signal,[10],"9.76 upbm affinity estimate (log intensity, higher = more binding, comparable within an allelic series)"
CTCATCTA,binding signal,[24],"10.3 upbm affinity estimate (log intensity, higher = more binding, comparable within an allelic series)"
same,binding signal,[25],"11.5 upbm affinity estimate (log intensity, higher = more binding, comparable within an allelic series)"
AAGATTAC,binding signal,[24],"10.2 upbm affinity estimate (log intensity, higher = more binding, comparable within an allelic series)"
same,binding signal,[25],"11.1 upbm affinity estimate (log intensity, higher = more binding, comparable within an allelic series)"
same,binding signal,[26],"10.4 upbm affinity estimate (log intensity, higher = more binding, comparable within an allelic series)"
AATTAAAA,binding signal,[1],"12.5 upbm affinity estimate (log intensity, higher = more binding, comparable within an allelic series)"
same,binding signal,[12],"11.2 upbm affinity estimate (log intensity, higher = more binding, comparable within an allelic series)"
same,binding signal,[18],"12.8 upbm affinity estimate (log intensity, higher = more binding, comparable within an allelic series)"
same,binding signal,[20],"11.8 upbm affinity estimate (log intensity, higher = more binding, comparable within an allelic series)"
same,binding signal,[28],"10.3 upbm affinity estimate (log intensity, higher = more binding, comparable within an allelic series)"
same,binding signal,[29],"9.86 upbm affinity estimate (log intensity, higher = more binding, comparable within an allelic series)"
TGATGACA,binding signal,[24],"10.2 upbm affinity estimate (log intensity, higher = more binding, comparable within an allelic series)"
same,binding signal,[25],"11.8 upbm affinity estimate (log intensity, higher = more binding, comparable within an allelic series)"
AATCACTG,binding signal,[24],"10.3 upbm affinity estimate (log intensity, higher = more binding, comparable within an allelic series)"
same,binding signal,[25],"11.3 upbm affinity estimate (log intensity, higher = more binding, comparable within an allelic series)"
same,binding signal,[30],"9.43 upbm affinity estimate (log intensity, higher = more binding, comparable within an allelic series)"
same,binding signal,[31],"9.21 upbm affinity estimate (log intensity, higher = more binding, comparable within an allelic series)"
same,binding signal,[32],"9.33 upbm affinity estimate (log intensity, higher = more binding, comparable within an allelic series)"
AGTAATTC,binding signal,[24],"10.4 upbm affinity estimate (log intensity, higher = more binding, comparable within an allelic series)"
same,binding signal,[25],"11.6 upbm affinity estimate (log intensity, higher = more binding, comparable within an allelic series)"
CGCGGTGC,binding signal,[1],"9.77 upbm affinity estimate (log intensity, higher = more binding, comparable within an allelic series)"
same,binding signal,[17],"8.05 upbm affinity estimate (log intensity, higher = more binding, comparable within an allelic series)"
same,binding signal,[18],"8.13 upbm affinity estimate (log intensity, higher = more binding, comparable within an allelic series)"
same,binding signal,[5],"9.77 upbm affinity estimate (log intensity, higher = more binding, comparable within an allelic series)"
same,binding signal,[13],"9.6 upbm affinity estimate (log intensity, higher = more binding, comparable within an allelic series)"
same,binding signal,[7],"9.76 upbm affinity estimate (log intensity, higher = more binding, comparable within an allelic series)"
same,binding signal,[14],"9.52 upbm affinity estimate (log intensity, higher = more binding, comparable within an allelic series)"
same,binding signal,[10],"9.74 upbm affinity estimate (log intensity, higher = more binding, comparable within an allelic series)"
same,binding signal,[15],"9.68 upbm affinity estimate (log intensity, higher = more binding, comparable within an allelic series)"
GTCTATAA,binding signal,[24],"10.4 upbm affinity estimate (log intensity, higher = more binding, comparable within an allelic series)"
same,binding signal,[25],"11.4 upbm affinity estimate (log intensity, higher = more binding, comparable within an allelic series)"
AGTCTTTA,binding signal,[24],"10.2 upbm affinity estimate (log intensity, higher = more binding, comparable within an allelic series)"
same,binding signal,[25],"11.2 upbm affinity estimate (log intensity, higher = more binding, comparable within an allelic series)"
same,binding signal,[26],"10.4 upbm affinity estimate (log intensity, higher = more binding, comparable within an allelic series)"
